TROY NFkB inh: inhibitors of TROY-dependent NF-kB signaling; Q293 LMP1-TROYcd NF-kB luciferase reporter, 4 h; inhibition, % at 10 µM; 360,000 compounds, 0.98% hits;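 active = compounds whose plate-normalised and pattern-corrected inhibition of the luciferase reporter signal at the single screening dose is 50% or more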
TWEAK Fn14 block: blocks TWEAK-Fn14 interaction in a reporter cell assay; TWEAK-stimulated Fn14 reporter cells, luciferase luminescence, 8 h; inhibition, % at 10 µM; 360,000 compounds, 2% hits; AID 1159606; in the data active = inhibition above about 50%
LGR2 inh: blocks bursicon-induced cAMP signaling via Drosophila LGR2 | 380,000 compounds, 0.35% hits | HEK293 LGR2, CRE-luciferase, bursicon-stimulated, 4 h | inhibition, % at 9.99 µM | AID 720647;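 active = drop in luminescence signal, shown as inhibition above about 50% in the replicate tests, limit read from the data, passing the limit was not always enough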;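 note: agonist challenge used bursicon conditioned medium at about half maximal strength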
EBV LMP1 NFkB: reduces LMP1-driven NF-kappaB luciferase signal | 350,000 compounds, 0.69% hits | LMP1-induced NF-kappaB luciferase reporter cells, luminescence | inhibition, % at 12.5 µM; in the data active = inhibition above about 41%
HSF1 inh: HSF1 inhibition | NIH3T3-HGL HSE-luciferase, MG132-induced, luminescence 8 h; active compounds read low | activity change, negative = inhibition, % at 7.5 µM (by protocol) | 300,000 compounds, 0.77% hits | AID 2098;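 active = more than half of replicate wells show activity change below -50%, luminescence cut by over half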;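 note: luciferase reports HSF-1 transcriptional activity via heat shock element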
HSF1 activator: increases HSF-1 driven luciferase reporter signal. 300,000 compounds, 1.7% hits. NIH3T3-HGL HSF-1 luciferase reporter, MG132, 8 h; 100% = twice DMSO control signal. activation, % at 9 µM;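 active = mean replicate activation of at least 50% with a set share of replicates each reaching 50%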
Hits are given with their value. An excerpt weighted towards active compounds, which were near 3.6% of everything screened.

For CCOc1ccc(C(=O)Nc2cc(C)on2)cc1 the results were TROY NFkB inh inactive, TWEAK Fn14 block inactive, EBV LMP1 NFkB inactive, HSF1 inh inactive and HSF1 activator inactive.
`Clc1ccccc1OCc1nc(-c2ccccn2)no1` gave TROY NFkB inh inactive, TWEAK Fn14 block inactive, EBV LMP1 NFkB inactive, HSF1 inh inactive and HSF1 activator 60.
O=C(Nc1nnc(C2CC2)s1)C1Cc2ccccc2CN1S(=O)(=O)c1cccs1 (stereo unspecified) was read as TROY NFkB inh inactive, TWEAK Fn14 block inactive, EBV LMP1 NFkB inactive, HSF1 inh inactive and HSF1 activator inactive.
Cc1cc2oc(=O)cc(CN3CCN(c4ccccc4)CC3)c2cc1Cl was read as TROY NFkB inh inactive, TWEAK Fn14 block inactive and LGR2 inh inactive.
`CC(C)c1ccc(NC(=O)N(CCc2nc3ccccc3[nH]2)C2CCCC2)cc1` gave TROY NFkB inh inactive, TWEAK Fn14 block inactive, EBV LMP1 NFkB inactive, HSF1 inh -60.9 and HSF1 activator inactive.
`CCOC(=O)N=Nc1c(O)n(CC(=O)OC)c2ccccc12` gave TROY NFkB inh inactive, TWEAK Fn14 block inactive, LGR2 inh inactive, EBV LMP1 NFkB inactive, HSF1 inh inactive and HSF1 activator inactive.
Screening Cc1ccc(C(=O)N2CCc3ccccc32)cc1 returned TROY NFkB inh inactive, TWEAK Fn14 block inactive, LGR2 inh inactive, EBV LMP1 NFkB inactive, HSF1 inh inactive and HSF1 activator 66.
Screening COCC(=O)N1C[C@@H](C)[C@H](OC)CN(C)C(=O)c2ccc(NS(C)(=O)=O)cc2OC[C@@H]1C returned LGR2 inh inactive.
For Cn1c(CSc2nc3ccccc3s2)nc2ccccc21 the results were TROY NFkB inh inactive, TWEAK Fn14 block inactive, EBV LMP1 NFkB inactive, HSF1 inh inactive and HSF1 activator 76.
CCOC(=O)c1ccc(N2C(=O)CC(N3CCN(Cc4ccccc4)CC3)C2=O)cc1 (stereo unspecified) was read as TROY NFkB inh inactive, TWEAK Fn14 block inactive, EBV LMP1 NFkB inactive, HSF1 inh inactive and HSF1 activator inactive.
Cc1cc(C)n2cc(COc3ccc4ccccc4c3)nc2n1 was read as TROY NFkB inh inactive, TWEAK Fn14 block inactive, LGR2 inh inactive, EBV LMP1 NFkB inactive, HSF1 inh inactive and HSF1 activator 67.
Screening COc1ccc(NC(=O)N(C)C[C@H]2OCCCC[C@@H](C)Oc3ccc(NS(=O)(=O)c4ccc(OC)cc4)cc3C(=O)N([C@@H](C)CO)C[C@@H]2C)cc1 returned LGR2 inh inactive.
CC(=O)N(C)C[C@@H]1Oc2ncc(C#Cc3ccc(F)cc3)cc2C(=O)N([C@H](C)CO)C[C@H]1C was read as LGR2 inh inactive.
Screening FC(F)(F)c1nnc2c(Sc3ccc(Cl)cc3)nc3ccccc3n12 returned TROY NFkB inh inactive, TWEAK Fn14 block 61, EBV LMP1 NFkB inactive, HSF1 inh inactive and HSF1 activator inactive.
`CC(C)(C)OC(=O)NCCCCCNC(=O)c1[nH]cnc1C(=O)Nc1ccc(Cl)cc1` gave TROY NFkB inh 57, TWEAK Fn14 block 62, LGR2 inh inactive and EBV LMP1 NFkB inactive.
`Cc1ccc(NN2C(=O)C=C(c3ccc(Cl)cc3)C2=O)cc1` gave TROY NFkB inh inactive, TWEAK Fn14 block inactive, EBV LMP1 NFkB inactive, HSF1 inh inactive and HSF1 activator 60.
Screening COc1cc(/C=C/C(=O)c2ccc3c(c2)OCCO3)cc(Br)c1OCC(=O)N(C)C returned TROY NFkB inh inactive, TWEAK Fn14 block 83, LGR2 inh 60, EBV LMP1 NFkB inactive, HSF1 inh inactive and HSF1 activator 243.
For c1ccc(-c2ccc3ncccc3n2)cc1 the results were TROY NFkB inh 53, TWEAK Fn14 block inactive and LGR2 inh inactive.
`Cc1cccnc1NC(=O)Nc1cccc2ccccc12` gave TROY NFkB inh 66, TWEAK Fn14 block 56, EBV LMP1 NFkB inactive, HSF1 inh inactive and HSF1 activator inactive.
CN(C)S(=O)(=O)c1ccc(-c2csc(N/N=C/c3ccco3)n2)cc1 was read as TROY NFkB inh 71, TWEAK Fn14 block 104, LGR2 inh 102, EBV LMP1 NFkB inactive, HSF1 inh inactive and HSF1 activator inactive.
Screening Cc1noc(C)c1NC(=O)N(C)C[C@@H]1OCCCC[C@@H](C)Oc2ccc(NS(=O)(=O)c3c(C)noc3C)cc2C(=O)N([C@H](C)CO)C[C@@H]1C returned LGR2 inh inactive.
Cc1ccc(C)c(N2CCN(C(=O)CCS(=O)(=O)c3ccc4c(c3)NC(=O)C(C)S4)CC2)c1 (stereo unspecified) was read as TROY NFkB inh inactive, TWEAK Fn14 block 72, LGR2 inh inactive, EBV LMP1 NFkB inactive, HSF1 inh inactive and HSF1 activator inactive.
CN1/C(=C/C(=O)c2nc(S(C)(=O)=O)ncc2Cl)C(C)(C)c2ccccc21 was read as TROY NFkB inh 70, TWEAK Fn14 block 84, EBV LMP1 NFkB 60, HSF1 inh -92 and HSF1 activator inactive.
For Oc1ccccc1OCc1nc2ccccc2s1 the results were TROY NFkB inh inactive, TWEAK Fn14 block inactive, EBV LMP1 NFkB inactive, HSF1 inh inactive and HSF1 activator 74.5.
For CCc1ccc(S(=O)(=O)Nc2ccc(O)c3c(=O)cc(-c4ccccc4Cl)oc23)cc1 the results were TROY NFkB inh inactive, TWEAK Fn14 block inactive, LGR2 inh inactive, EBV LMP1 NFkB inactive, HSF1 inh inactive and HSF1 activator inactive.
CCOC(=O)c1nnn(-c2nc(N3CCCC3)nc(N3CCCC3)n2)c1-c1ccccc1 was read as TROY NFkB inh inactive, TWEAK Fn14 block inactive, EBV LMP1 NFkB inactive, HSF1 inh inactive and HSF1 activator inactive.
CCCN(C)C[C@H]1Oc2ncc(-c3cccc(C#N)c3)cc2C(=O)N([C@@H](C)CO)C[C@@H]1C was read as LGR2 inh inactive.
COCC(=O)Nc1ccc2c(c1)[C@@H]1C[C@@H](CC(=O)NCCN3CCCCC3)O[C@@H](CO)[C@@H]1O2 was read as LGR2 inh inactive.
For COCCNc1ncnc2c1cnn2-c1ccc(Cl)cc1 the results were TROY NFkB inh inactive, TWEAK Fn14 block 54, EBV LMP1 NFkB inactive, HSF1 inh inactive and HSF1 activator inactive.
For Cc1ccc(NC2=C/C(=N/S(=O)(=O)c3cccs3)c3ccccc3C2=O)cc1C the results were TROY NFkB inh inactive, TWEAK Fn14 block inactive, LGR2 inh inactive, EBV LMP1 NFkB inactive, HSF1 inh inactive and HSF1 activator inactive.
Cc1noc(C)c1NC(=O)N(C)C[C@@H]1Oc2ccc(NC(=O)Nc3ccccc3)cc2C(=O)N([C@H](C)CO)C[C@@H]1C was read as LGR2 inh inactive.

Screening data from PubChem.
